# Assay results reported in PubChem BioAssay (NCATS).
# Results filed as inconclusive are left out. A call without a number means that no potency is given here. Calls of active or inactive are those of the source. Unless noted, calls come from the whole dose curve; as a rule, active = well fitted curve in the direction sought with a large enough effect; inconclusive = small, poorly fitted or top-dose-only effect, or another doubt; inactive = no such curve, though single readings can be large; an effect the other way counts as inactive or inconclusive.
# Assays:
# [1] = system: 7G8; test: qHTS profiling for inhibitors of Plasmodium falciparum proliferation (AID 504749); note: nearly all actives have a fitted effect of over 60% in size; note: potency is the fitted concentration of half-maximal effect; details: P. falciparum in erythrocytes, SYBR Green DNA, 72 h; series mostly up to 28.7 µM
# In short: (§1)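 Three-day growth assay of blood-stage parasites in erythrocytes (0.3% parasitemia, 2.5% hematocrit) at 37 C, 5% CO2, quantified by SYBR Green DNA staining after overnight detergent lysis.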
# [2] = system: CP260; test: as above; details: P. falciparum in erythrocytes, SYBR Green DNA, 72 h; series mostly up to 28.7 µM
# In short: as §1
# [3] = system: DIV17; test: as above; details: P. falciparum in erythrocytes, SYBR Green DNA, 72 h; series mostly up to 28.7 µM
# In short: as §1
# [4] = system: PC26; test: as above; details: P. falciparum in erythrocytes, SYBR Green DNA, 72 h; series mostly up to 28.7 µM
# In short: as §1
# [5] = system: TAB109; test: as above; details: P. falciparum in erythrocytes, SYBR Green DNA, 72 h; series mostly up to 28.7 µM
# In short: as §1
# [6] = biological target: Bile acid receptor (Homo sapiens) (UniProt Q96RI1); test: qHTS assay for small molecule agonists of farnesoid X receptor signaling (AID 588527; calls by dose curve); details: HEK293T FXR-UAS-bla, beta-lactamase ratio, 16 h; activation: stronger effect = higher value
# In short: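 FXR-UAS-bla HEK293T cells (10% dialyzed FBS) preincubated 5-7 h at 37 C, then compounds at up to 92 uM for 16 h at 37 C. CCF4 beta-lactamase read-out after 2 h RT. Normalized to chenodeoxycholic acid (100 uM) and DMSO; Hill fit gave EC50 and efficacy.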
# [7] = biological target: Peroxisome proliferator-activated receptor delta (Homo sapiens) (UniProt Q03181); test: qHTS assay for small molecule agonists of peroxisome proliferator-activated receptor delta signaling (AID 588534; calls by dose curve)
# In short: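 Reporter cells were plated and held 5 hrs at 37 C before compounds were added. After 18 hrs at 37 C, CCF4 dye was loaded for 2 hrs at RT and fluorescence measured.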
# [8] = biological target: Vitamin D3 receptor (Homo sapiens) (UniProt P11473); test: qHTS assay for small molecule agonists of vitamin D receptor signaling (AID 588543; calls by dose curve)
# In short: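 Measured: β-lactamase reporter activity (CCF4, 405 nm excitation, 460/530 nm emission) in HEK293T VDR-UAS-bla cells after 16 h compound exposure at 37 °C. Normalization against 50 nM 1α,25-dihydroxyvitamin D3 and DMSO; Hill-fit EC50.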
# [9] = biological target: Thyroid hormone receptor beta (Homo sapiens) (UniProt P10828); test: qHTS assay for small molecule agonists of thyroid hormone receptor beta signaling (AID 588545; calls by dose curve)
# In short: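 Beta-lactamase reporter activity under TR response element control is measured in HEK 293 cells after 18 hrs compound exposure. Signal is ratiometric CCF4 fluorescence, 460/530 nm.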
# [10] = qHTS assay for small molecule antagonists of retinoid X receptor alpha signaling (AID 588546); details: HEK293T RXRa-UAS-bla, beta-lactamase ratio, antagonist mode; measured here: W530 green channel, cytotoxicity proxy;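 note: cells stimulated with 9-cis-retinoic acid as agonist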
# In short: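 Beta-lactamase reporter inhibition, read as CCF4 fluorescence ratio (ex 405, em 460/530 nm) after 2 h at RT. HEK293T UAS-bla cells, 2500/well, were stimulated with 9-cis-RA at 500 or 100 nM final alongside test compound for 18 h at 37 C.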
# [11] = biological target: Thyroid hormone receptor beta (Homo sapiens) (UniProt P10828); test: qHTS assay for small molecule antagonists of thyroid hormone receptor beta signaling (AID 588547; active = well fitted inhibition curve with a large enough effect in the signal ratio, with a control signal flat, not every such curve was filed as active; the % refers to the signal ratio;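 note: cells stimulated with 0.4 nM T3 agonist during compound exposure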); details: TR-UAS-bla HEK293, beta-lactamase ratio, antagonist mode, 18 h
# In short: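 Inhibition of T3-driven (0.4nM final) beta-lactamase reporter activity was measured over 0.59 nM to 92 uM compound after 18 h at 37 C. The cells were GripTite HEK293 TR-UAS-bla in charcoal/dextran-stripped serum, with CCF4 ratio read-out and IC50 from Hill fits.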
# [12] = biological target: DNA dC->dU-editing enzyme APOBEC-3G (Homo sapiens) (UniProt Q9HC16); test: qHTS for inhibitors of Vif-A3G interactions: Validation (AID 588379)
# In short: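 HeLa cells stably expressing Vif and A3G-eYFP, 700 cells/well, incubated overnight at 37 deg C, then exposed to compound overnight at 37 deg C. Inhibition of Vif-mediated degradation read as increased yellow fluorescence (Ex 488/Em 500-530) by laser-scanning cytometry.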
# [13] = biological target: Cytochrome P450 3A4 (Homo sapiens) (UniProt P08684); test: qHTS Assay for Activators of Cytochrome P450 3A4 (AID 885); note: nearly all actives have a fitted effect of over 65% in size
# In short: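 Human CYP3A4 (20 nM) with Luciferin-PPXE at 25 uM (its KM) in 200 mM KPO4; 10 min compound preincubation, then NADPH regeneration and 60 min reaction at RT. Luciferin read by luminescence; normalized to 57 uM ketoconazole full inhibition.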
# [14] = biological target: Cytochrome P450 3A4 (Homo sapiens) (UniProt P08684); test: qHTS Assay for Inhibitors and Substrates of Cytochrome P450 3A4 (AID 884); note: nearly all actives have a fitted effect of over 50% in size
# In short: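 20 nM human CYP3A4 with 25 uM Luciferin-PPXE (at KM) in 200 mM KPO4, preincubated 10 min with compound; NADPH regeneration started a 60 min RT reaction. Luciferin detected by luminescence, normalized to 57 uM ketoconazole as full inhibition.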
# [15] = Confirmation and Secondary Assay for Modulators of Hemoglobin Beta Chain Splicing at IVS2 654 locus (AID 910);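 note: HeLa cells stably carrying EGFP split by mutant beta-globin IVS2-654 intron; per-well total GFP intensity by laser scanning cytometry after 2-day treatment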
# In short: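 Readout: per-well total peak green fluorescence (488 nm ex, 500–520 nm em) from objects 5–250 µm, reflecting correct splicing of an EGFP-654 reporter. Compounds were applied for 2 days at 37 °C to overnight-plated HeLa EGFP-654 cells; controls were DMSO and 500 nM IVS2-654 PNA.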
# [16] = Confirmation and Secondary Assay for Modulators of Hemoglobin Beta Chain Splicing at IVS2 705 locus (AID 930);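 note: HeLa cells stably expressing the EGFP-705 splicing reporter; GFP fluorescence per well restored by corrected splicing of the IVS2-705 intron in EGFP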
# In short: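 Per-well GFP, captured at 1 x 8 µm resolution with 488 nm excitation, served as the read-out for HeLa EGFP-705 cells incubated 2 days with test compound versus DMSO.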
# Sequence of Cytochrome P450 3A4 (Homo sapiens) (P08684 whole entry, looked up): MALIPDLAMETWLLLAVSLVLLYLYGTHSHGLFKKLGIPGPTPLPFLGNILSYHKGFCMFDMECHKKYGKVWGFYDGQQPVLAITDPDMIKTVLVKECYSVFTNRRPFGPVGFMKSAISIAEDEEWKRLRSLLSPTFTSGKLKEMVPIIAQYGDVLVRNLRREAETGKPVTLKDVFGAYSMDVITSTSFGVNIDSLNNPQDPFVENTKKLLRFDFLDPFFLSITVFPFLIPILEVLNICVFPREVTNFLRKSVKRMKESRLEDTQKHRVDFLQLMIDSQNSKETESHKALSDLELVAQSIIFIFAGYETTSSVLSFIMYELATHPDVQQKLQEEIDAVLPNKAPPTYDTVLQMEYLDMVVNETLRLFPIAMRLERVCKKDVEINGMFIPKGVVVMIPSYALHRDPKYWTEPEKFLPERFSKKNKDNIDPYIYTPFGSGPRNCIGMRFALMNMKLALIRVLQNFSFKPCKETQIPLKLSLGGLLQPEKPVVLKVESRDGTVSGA
# Sequence of Thyroid hormone receptor beta (Homo sapiens) (P10828 whole entry, looked up): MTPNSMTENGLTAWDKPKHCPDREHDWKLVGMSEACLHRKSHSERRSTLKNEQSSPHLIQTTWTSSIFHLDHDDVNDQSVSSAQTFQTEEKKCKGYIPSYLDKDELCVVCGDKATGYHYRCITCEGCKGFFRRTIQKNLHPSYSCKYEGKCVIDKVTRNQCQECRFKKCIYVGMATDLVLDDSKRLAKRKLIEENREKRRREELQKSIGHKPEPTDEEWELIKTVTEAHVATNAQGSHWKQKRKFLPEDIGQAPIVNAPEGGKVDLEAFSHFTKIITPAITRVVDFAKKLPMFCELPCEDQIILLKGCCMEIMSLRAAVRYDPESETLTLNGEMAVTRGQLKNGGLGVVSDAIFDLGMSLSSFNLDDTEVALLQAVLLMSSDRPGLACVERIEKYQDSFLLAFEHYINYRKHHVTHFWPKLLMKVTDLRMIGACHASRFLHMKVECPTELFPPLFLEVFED
# Sequence of Bile acid receptor (Homo sapiens) (Q96RI1 whole entry, looked up): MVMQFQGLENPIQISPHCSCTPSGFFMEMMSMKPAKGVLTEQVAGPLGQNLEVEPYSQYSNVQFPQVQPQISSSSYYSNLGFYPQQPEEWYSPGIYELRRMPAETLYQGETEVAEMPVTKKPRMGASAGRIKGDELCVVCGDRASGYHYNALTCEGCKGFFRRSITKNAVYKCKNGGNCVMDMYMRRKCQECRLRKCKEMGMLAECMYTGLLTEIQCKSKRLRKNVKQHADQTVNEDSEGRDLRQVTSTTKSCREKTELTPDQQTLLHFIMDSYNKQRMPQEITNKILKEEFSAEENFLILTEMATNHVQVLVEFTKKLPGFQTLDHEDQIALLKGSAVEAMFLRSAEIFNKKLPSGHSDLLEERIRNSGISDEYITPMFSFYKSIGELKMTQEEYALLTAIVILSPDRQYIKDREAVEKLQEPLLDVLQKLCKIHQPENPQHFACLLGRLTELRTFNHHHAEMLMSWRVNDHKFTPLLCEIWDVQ
# Sequence of Peroxisome proliferator-activated receptor delta (Homo sapiens) (Q03181 whole entry, looked up): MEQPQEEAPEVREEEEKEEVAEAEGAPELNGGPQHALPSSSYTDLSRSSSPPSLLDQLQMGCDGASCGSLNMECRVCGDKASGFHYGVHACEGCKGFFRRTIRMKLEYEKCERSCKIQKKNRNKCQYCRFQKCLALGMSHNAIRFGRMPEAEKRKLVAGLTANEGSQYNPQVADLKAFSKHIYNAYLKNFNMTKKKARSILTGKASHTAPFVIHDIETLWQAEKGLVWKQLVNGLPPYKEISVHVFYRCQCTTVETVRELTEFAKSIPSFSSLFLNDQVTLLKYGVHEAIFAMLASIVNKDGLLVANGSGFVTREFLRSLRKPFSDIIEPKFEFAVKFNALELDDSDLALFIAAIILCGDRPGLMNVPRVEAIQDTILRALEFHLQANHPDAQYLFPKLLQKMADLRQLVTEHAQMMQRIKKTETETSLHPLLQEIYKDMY
# Sequence of Vitamin D3 receptor (Homo sapiens) (P11473 whole entry, looked up): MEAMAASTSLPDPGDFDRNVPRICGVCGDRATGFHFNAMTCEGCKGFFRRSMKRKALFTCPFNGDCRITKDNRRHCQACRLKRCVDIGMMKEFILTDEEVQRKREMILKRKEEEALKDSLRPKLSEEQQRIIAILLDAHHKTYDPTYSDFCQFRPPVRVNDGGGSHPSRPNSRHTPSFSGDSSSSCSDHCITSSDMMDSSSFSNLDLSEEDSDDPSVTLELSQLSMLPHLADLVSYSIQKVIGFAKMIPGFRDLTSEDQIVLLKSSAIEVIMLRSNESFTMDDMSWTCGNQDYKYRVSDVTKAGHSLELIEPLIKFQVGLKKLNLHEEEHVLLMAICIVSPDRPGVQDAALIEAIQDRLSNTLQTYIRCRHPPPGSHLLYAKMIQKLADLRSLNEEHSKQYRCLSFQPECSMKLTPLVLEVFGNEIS
# Sequence of DNA dC->dU-editing enzyme APOBEC-3G (Homo sapiens) (Q9HC16 whole entry, looked up): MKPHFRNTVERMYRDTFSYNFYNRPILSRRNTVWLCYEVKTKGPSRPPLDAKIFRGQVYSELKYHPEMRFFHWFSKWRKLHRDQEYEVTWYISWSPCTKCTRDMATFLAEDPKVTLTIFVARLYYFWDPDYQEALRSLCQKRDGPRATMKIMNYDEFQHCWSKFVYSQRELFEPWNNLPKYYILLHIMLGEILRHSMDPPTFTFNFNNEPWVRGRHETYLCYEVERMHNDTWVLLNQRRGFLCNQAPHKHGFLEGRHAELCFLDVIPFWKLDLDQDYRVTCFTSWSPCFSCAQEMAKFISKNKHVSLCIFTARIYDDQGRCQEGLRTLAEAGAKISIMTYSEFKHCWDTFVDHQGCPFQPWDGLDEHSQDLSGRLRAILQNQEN
smiles,measurement,setting,value
CC1(C)S[C@@H]2[C@H](N)C(=O)N2C1C(=O)O (stereo partly drawn),Potency,[1],inactive
same,Potency,[2],inactive
same,Potency,[3],inactive
same,Potency,[4],inactive
same,Potency,[5],inactive
OCC(O)[C@H]1O[C@@H]2O[C@H](C(Cl)(Cl)Cl)O[C@@H]2[C@H]1O (stereo partly drawn),Potency,[1],inactive
same,Potency,[2],inactive
same,Potency,[3],inactive
same,Potency,[4],inactive
same,Potency,[5],inactive
COC(C(=O)C(O)C(C)O)C1Cc2cc3cc(OC4CC(OC5CC(O)C(OC)C(C)O5)C(OC(C)=O)C(C)O4)c(C)c(O)c3c(O)c2C(=O)C1OC1CC(OC2CC(OC3CC(C)(O)C(OC(C)=O)C(C)O3)C(O)C(C)O2)C(O)C(C)O1 (stereo not drawn),Potency,[1],112 nM (active)
same,Potency,[2],126 nM (active)
same,Potency,[3],2690 nM (active)
same,Potency,[5],794 nM (active)
CCC/C=C/C=C/C(=O)OC1/C(=C/C(=O)OC)CC2CC(C(C)O)OC(=O)CC(O)CC3CC(OC(C)=O)C(C)(C)C(O)(CC4C/C(=C/C(=O)OC)CC(/C=C\C(C)(C)C1(O)O2)O4)O3 (stereo not drawn),Potency,[1],708 nM (active)
same,Potency,[2],2820 nM (active)
same,Potency,[3],953 nM (active)
same,Potency,[4],953 nM (active)
same,Potency,[5],2510 nM (active)
C#CCN1CC(=O)N(COC(=O)[C@@H]2[C@@H](C=C(C)C)C2(C)C)C1=O,activation,[6],5.41% (inactive)
same,outcome,[7],inactive
same,outcome,[8],inactive
same,Potency,[9],inactive
same,max response,[10],-1.89%
same,activity change % (negative = inhibition),[11],21.3% (inactive)
same,Potency,[1],inactive
same,Potency,[2],inactive
same,Potency,[3],inactive
same,Potency,[4],inactive
same,Potency,[5],inactive
CC1OC(O[C@H]2C[C@@H](O)[C@]3(CO)[C@@H]4C(CC[C@]3(O)C2)[C@@]2(O)CC[C@H](C3=CC(=O)OC3)[C@@]2(C)C[C@H]4O)C(O)C(O)C1O (stereo partly drawn),Potency,[1],inactive
same,Potency,[2],inactive
same,Potency,[3],inactive
same,Potency,[5],inactive
CCCN1CCCC2Cc3nc(N)ncc3CC21 (stereo not drawn),Potency,[1],inactive
same,Potency,[2],inactive
same,Potency,[3],inactive
same,Potency,[4],inactive
same,Potency,[5],inactive
CC(=O)[C@H]1CC[C@H]2C3CC[C@H]4C[C@H](O)CC[C@]4(C)C3CC[C@]12C (stereo partly drawn),Potency,[3],inactive
same,Potency,[4],inactive
same,Potency,[5],inactive
CC(=O)Oc1ccc2c3c1OC1[C@@H](OC(C)=O)C=C[C@H]4[C@H](C2)N(C)CC[C@]314 (stereo partly drawn),Potency,[2],inactive
same,Potency,[4],inactive
same,Potency,[5],inactive
CCOC(=O)/C=C(C)/C=C/CC(C)CCCC(C)C (stereo not drawn),Potency,[1],inactive
same,Potency,[2],inactive
same,Potency,[3],inactive
same,Potency,[4],inactive
same,Potency,[5],inactive
CCCCCCC(=O)O[C@H]1CC[C@H]2[C@@H]3CCC4CC(=O)C=C(C)[C@]4(C)[C@H]3CC[C@]12C (stereo partly drawn),Potency,[1],8910 nM (active)
same,Potency,[4],inactive
same,Potency,[5],inactive
CC(Cc1ccccc1)N(C)C (stereo not drawn),Potency,[2],inactive
same,Potency,[3],inactive
same,Potency,[4],inactive
same,Potency,[5],inactive
CC1(C)[C@@H](C=C(Cl)Cl)[C@@H]1C(=O)OCc1c(F)c(F)cc(F)c1F,Potency,[1],inactive
same,Potency,[2],inactive
same,Potency,[3],inactive
same,Potency,[4],inactive
C=CC[N+]1(C)CCC23c4c5ccc(O)c4O[C@H]2C(=O)CC[C@@]3(O)C1C5 (stereo partly drawn),Potency,[1],inactive
same,Potency,[2],inactive
same,Potency,[3],inactive
same,Potency,[4],inactive
same,Potency,[5],inactive
COc1ccc2c3c1O[C@H]1[C@@H](O)C=C[C@H]4C(C2)NCCC341 (stereo partly drawn),Potency,[1],inactive
same,Potency,[2],inactive
same,Potency,[3],inactive
same,Potency,[4],inactive
same,Potency,[5],inactive
C[C@]12CC[C@H]3[C@@H](CC[C@@]45O[C@@H]4C(=O)C(C#N)C[C@]35C)[C@@H]1CC[C@@H]2O (stereo partly drawn),Potency,[1],inactive
same,Potency,[2],inactive
same,Potency,[4],inactive
C[C@]12CCC3C(CC[C@]4(O)C[C@@H](O)CC[C@]34C=O)[C@@]1(O)CC[C@@H]2C1=CC(=O)OC1 (stereo partly drawn),outcome,[12],inactive
CC(C)CCC(=O)OC1CCC2C3CCC4=CC(=O)CC[C@]4(C)C3CC[C@]12C (stereo partly drawn),Potency,[1],10000 nM (active)
same,Potency,[2],11200 nM (active)
same,Potency,[3],inactive
CN(C)C1C(=O)C(C(N)=O)C(=O)C2(O)C(=O)C3C(=O)c4c(O)cccc4C(C)(O)C3C(O)C12 (stereo not drawn),Potency,[4],inactive
C#CC1(O)C=CC2C3CCC4=CC(=O)CCC4C3CCC21CC (stereo not drawn),Potency,[1],12600 nM (active)
same,Potency,[3],9530 nM (active)
same,Potency,[4],6750 nM (active)
CC[C@@H](CO)Nc1nc(NCc2ccccc2)c2ncn(C(C)C)c2n1,Potency,[13],inactive
CC1CC[C@@]2(NC1)OC1CC3C4CC[C@@H]5CC(O)CC[C@@]5(C)C4CC[C@]3(C)C1C2C (stereo partly drawn),Potency,[14],inactive
same,Potency,[15],inactive
same,outcome,[16],inactive
same,Potency,[1],12600 nM (active)
same,Potency,[5],inactive
